In experiment [1] the target is Serine/threonine-protein kinase MRCK beta (Homo sapiens) (UniProt Q9Y5S2). Conditions: at 1 µM.
For experiment [2] the target is unchanged. Conditions: at 10 µM.
Experiment [3] addresses Ribosomal protein S6 kinase alpha-5 (Homo sapiens) (UniProt O75582). Conditions: at 1 µM.
Experiment [4] shares this target. Conditions: at 10 µM.
Experiment [5] deals with Ribosomal protein S6 kinase alpha-4 (Homo sapiens) (UniProt O75676). Conditions: at 10 µM.
In experiment [6] the target is SRSF protein kinase 3 (Homo sapiens) (UniProt Q9UPE1). Conditions: at 1 µM.
Experiment [7] has the same target. Conditions: at 10 µM.
Experiment [8] addresses T1, Serine/threonine-protein kinase 4 (Homo sapiens) (UniProt Q13043).
T1 sequence (whole entry): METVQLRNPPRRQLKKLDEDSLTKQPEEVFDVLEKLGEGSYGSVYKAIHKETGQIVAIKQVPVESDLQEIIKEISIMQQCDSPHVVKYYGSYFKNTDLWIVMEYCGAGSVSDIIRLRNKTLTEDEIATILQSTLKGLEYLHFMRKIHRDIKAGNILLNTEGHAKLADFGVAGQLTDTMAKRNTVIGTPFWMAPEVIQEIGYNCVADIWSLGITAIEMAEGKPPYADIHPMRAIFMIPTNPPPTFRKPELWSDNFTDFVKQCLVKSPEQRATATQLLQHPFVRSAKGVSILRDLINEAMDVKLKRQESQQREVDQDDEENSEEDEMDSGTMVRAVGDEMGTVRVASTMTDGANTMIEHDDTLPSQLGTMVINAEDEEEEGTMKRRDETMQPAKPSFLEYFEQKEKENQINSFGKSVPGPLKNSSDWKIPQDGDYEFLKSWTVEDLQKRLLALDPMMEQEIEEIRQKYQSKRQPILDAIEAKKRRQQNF
Conditions: at 1 µM.

In experiment [9] the target is T1, Serine/threonine-protein kinase 4 (Homo sapiens). Conditions: at 10 µM.
Experiment [10] has as its target T2, Serine/threonine-protein kinase 3 (Homo sapiens) (UniProt Q13188).
T2 sequence (whole entry): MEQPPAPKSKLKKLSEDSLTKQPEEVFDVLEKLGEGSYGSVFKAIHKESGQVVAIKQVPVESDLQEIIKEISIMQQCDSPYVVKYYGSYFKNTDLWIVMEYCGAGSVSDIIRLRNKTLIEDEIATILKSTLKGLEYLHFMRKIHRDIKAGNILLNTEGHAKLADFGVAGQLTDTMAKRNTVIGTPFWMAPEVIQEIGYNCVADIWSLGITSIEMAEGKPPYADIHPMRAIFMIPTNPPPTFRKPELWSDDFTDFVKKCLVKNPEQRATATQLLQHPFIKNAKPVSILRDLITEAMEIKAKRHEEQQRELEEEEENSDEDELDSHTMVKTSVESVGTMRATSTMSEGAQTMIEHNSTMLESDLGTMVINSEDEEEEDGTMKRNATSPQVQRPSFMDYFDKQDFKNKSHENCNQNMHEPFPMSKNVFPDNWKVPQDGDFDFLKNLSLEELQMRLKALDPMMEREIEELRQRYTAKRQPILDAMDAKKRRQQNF
Conditions: at 10 µM.

Experiment [11] deals with Serine/threonine-protein kinase 24 (Homo sapiens) (UniProt Q9Y6E0). Conditions: at 1 µM.
Experiment [12] has the same target. Conditions: at 10 µM.
Experiment [13] addresses T3, Tyrosine-protein kinase Mer (Homo sapiens) (UniProt Q12866).
T3 sequence (whole entry): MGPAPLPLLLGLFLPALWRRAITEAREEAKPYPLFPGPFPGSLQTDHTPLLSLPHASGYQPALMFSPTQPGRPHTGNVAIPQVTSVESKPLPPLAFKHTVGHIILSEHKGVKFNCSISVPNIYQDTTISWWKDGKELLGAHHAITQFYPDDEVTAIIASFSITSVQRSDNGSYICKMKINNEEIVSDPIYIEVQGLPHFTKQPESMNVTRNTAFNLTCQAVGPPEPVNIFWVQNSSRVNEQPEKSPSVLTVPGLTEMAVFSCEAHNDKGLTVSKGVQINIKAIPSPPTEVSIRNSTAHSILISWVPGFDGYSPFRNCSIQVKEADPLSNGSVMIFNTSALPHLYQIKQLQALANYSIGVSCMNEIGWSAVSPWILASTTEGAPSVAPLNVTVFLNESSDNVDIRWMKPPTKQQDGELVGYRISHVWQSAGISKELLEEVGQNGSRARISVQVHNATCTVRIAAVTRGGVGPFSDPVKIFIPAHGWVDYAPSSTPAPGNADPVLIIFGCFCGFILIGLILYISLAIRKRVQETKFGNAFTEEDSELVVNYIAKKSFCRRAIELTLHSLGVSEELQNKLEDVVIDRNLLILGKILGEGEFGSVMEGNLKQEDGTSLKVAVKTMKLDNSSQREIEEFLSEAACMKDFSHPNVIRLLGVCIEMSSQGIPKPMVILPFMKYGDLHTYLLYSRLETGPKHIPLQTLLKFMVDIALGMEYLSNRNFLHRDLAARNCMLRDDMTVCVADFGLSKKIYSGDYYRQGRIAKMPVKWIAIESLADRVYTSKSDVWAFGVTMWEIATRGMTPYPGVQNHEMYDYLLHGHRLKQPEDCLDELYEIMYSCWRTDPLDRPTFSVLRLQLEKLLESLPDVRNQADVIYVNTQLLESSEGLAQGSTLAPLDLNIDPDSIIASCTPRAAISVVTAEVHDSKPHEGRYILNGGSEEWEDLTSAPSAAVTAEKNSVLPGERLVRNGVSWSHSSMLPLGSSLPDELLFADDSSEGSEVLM
Conditions: at 1 µM.

Experiment [14] has as its target T3, Tyrosine-protein kinase Mer (Homo sapiens). Conditions: at 10 µM.
Experiment [15] deals with Hepatocyte growth factor receptor (Homo sapiens) (UniProt P08581). Conditions: at 1 µM.
The target is the same in experiment [16]. Conditions: at 10 µM.
Experiment [17] deals with MAP kinase-interacting serine/threonine-protein kinase 2 (Homo sapiens) (UniProt Q9HBH9). Conditions: at 1 µM.
Experiment [18] has the same target. Conditions: at 10 µM.
Experiment [19] deals with Ribosomal protein S6 kinase alpha-4 (Homo sapiens) (UniProt O75676). Conditions: at 1 µM.
Experiment [20] addresses T2, Serine/threonine-protein kinase 3 (Homo sapiens). Conditions: at 1 µM.

For 7 molecules, residual activity results are on record in ChEMBL document CHEMBL2218924, “A broad activity screen in support of a chemogenomic map for kinase signalling research and drug discovery” (Biochem J, 2013).

Molecules are shown by their SMILES.

Sequence of Hepatocyte growth factor receptor (Homo sapiens) (P08581 whole entry): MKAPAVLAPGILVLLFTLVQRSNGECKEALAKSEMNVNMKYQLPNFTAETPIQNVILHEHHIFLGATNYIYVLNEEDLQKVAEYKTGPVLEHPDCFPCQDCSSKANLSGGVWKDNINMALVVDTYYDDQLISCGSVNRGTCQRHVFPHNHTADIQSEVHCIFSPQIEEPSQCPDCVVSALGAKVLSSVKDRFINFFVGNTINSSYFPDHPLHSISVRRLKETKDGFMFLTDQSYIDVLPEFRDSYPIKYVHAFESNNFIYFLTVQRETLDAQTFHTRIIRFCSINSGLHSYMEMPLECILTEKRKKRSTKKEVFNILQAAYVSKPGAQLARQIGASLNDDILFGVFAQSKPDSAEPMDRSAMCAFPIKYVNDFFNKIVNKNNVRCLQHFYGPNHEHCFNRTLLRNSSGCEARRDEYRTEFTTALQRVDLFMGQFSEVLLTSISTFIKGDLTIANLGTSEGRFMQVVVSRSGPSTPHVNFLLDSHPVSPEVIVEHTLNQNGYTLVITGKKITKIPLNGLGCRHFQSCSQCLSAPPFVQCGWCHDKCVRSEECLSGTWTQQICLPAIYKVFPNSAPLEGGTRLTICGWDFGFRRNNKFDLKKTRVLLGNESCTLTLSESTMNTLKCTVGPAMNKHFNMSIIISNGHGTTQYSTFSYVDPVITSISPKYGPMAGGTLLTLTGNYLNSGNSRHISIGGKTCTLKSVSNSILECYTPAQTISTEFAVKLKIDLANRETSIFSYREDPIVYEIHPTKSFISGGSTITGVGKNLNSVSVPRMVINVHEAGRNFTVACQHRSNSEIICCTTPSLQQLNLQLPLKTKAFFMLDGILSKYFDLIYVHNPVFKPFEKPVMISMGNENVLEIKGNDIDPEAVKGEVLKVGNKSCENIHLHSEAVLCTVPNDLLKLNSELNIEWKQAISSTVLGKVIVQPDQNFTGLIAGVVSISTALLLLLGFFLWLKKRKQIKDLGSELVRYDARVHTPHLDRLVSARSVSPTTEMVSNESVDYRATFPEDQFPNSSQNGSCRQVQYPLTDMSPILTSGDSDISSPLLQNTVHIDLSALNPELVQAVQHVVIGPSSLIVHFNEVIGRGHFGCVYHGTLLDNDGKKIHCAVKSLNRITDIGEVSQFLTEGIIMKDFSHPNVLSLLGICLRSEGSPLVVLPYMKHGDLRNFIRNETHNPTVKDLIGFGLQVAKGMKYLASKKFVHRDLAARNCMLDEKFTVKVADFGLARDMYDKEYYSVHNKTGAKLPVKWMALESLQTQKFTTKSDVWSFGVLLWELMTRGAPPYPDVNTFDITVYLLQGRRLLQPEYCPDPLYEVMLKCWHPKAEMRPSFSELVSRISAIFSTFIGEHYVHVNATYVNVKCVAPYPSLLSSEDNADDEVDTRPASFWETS
Sequence of MAP kinase-interacting serine/threonine-protein kinase 2 (Homo sapiens) (Q9HBH9 whole entry, looked up): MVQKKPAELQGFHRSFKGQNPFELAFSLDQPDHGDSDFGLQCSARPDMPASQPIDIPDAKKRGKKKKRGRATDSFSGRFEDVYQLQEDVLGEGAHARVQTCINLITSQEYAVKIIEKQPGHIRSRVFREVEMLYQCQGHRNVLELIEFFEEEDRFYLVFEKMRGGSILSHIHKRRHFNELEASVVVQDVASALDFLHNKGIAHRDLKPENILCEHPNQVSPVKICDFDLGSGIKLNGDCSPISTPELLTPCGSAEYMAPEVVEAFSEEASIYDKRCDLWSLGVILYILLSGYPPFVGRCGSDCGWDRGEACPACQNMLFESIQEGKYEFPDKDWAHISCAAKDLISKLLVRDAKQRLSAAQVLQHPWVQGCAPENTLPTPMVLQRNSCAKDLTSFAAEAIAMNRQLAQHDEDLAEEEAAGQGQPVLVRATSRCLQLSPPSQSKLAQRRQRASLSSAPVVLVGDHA
Sequence of SRSF protein kinase 3 (Homo sapiens) (Q9UPE1 whole entry): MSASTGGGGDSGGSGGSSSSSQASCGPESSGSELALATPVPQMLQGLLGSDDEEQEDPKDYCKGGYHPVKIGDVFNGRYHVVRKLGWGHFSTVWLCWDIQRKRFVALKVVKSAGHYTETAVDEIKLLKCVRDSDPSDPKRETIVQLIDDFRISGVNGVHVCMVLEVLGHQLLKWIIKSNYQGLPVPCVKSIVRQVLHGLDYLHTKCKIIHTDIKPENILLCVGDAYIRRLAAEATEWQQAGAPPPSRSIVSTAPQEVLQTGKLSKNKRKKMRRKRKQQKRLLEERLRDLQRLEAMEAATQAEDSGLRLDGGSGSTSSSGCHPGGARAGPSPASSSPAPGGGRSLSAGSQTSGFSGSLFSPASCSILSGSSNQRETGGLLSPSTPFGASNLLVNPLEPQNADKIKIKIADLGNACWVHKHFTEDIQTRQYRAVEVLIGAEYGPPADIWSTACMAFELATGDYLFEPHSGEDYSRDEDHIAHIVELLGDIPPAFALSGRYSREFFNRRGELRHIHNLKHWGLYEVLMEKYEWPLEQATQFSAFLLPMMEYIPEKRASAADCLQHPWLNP
Sequence of Ribosomal protein S6 kinase alpha-5 (Homo sapiens) (O75582 whole entry, looked up): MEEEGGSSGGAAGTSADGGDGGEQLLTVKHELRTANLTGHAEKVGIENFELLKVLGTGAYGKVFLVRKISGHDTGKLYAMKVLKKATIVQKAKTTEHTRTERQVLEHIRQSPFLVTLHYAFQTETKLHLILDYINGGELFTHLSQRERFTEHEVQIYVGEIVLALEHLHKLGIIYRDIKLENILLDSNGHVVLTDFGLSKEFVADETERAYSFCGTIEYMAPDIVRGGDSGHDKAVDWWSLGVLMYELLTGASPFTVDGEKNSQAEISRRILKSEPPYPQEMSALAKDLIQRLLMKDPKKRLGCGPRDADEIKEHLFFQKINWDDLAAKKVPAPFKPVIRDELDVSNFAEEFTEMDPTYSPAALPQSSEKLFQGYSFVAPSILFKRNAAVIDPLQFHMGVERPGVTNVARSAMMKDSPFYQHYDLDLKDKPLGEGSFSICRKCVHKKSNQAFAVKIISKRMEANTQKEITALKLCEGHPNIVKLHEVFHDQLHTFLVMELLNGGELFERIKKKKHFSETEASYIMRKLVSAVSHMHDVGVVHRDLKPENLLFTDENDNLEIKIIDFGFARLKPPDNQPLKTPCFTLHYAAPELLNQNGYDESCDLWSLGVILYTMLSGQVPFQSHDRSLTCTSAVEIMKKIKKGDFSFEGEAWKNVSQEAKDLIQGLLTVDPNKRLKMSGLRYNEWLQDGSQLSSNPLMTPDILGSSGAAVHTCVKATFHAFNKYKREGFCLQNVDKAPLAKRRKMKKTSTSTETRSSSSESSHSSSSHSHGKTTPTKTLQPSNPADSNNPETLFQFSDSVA
Sequence of Serine/threonine-protein kinase 24 (Homo sapiens) (Q9Y6E0 whole entry, looked up): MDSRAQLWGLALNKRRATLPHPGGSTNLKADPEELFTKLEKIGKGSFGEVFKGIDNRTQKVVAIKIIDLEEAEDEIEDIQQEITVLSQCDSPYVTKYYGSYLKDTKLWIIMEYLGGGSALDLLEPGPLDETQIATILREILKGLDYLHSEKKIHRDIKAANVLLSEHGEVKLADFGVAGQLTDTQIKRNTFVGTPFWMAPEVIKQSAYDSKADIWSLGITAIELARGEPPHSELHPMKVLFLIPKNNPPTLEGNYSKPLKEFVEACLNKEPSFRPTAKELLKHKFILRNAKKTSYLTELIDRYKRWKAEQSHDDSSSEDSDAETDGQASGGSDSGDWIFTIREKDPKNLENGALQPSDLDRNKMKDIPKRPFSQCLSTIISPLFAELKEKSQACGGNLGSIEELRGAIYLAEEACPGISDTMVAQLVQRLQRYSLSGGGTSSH
Sequence of Ribosomal protein S6 kinase alpha-4 (Homo sapiens) (O75676 whole entry, looked up): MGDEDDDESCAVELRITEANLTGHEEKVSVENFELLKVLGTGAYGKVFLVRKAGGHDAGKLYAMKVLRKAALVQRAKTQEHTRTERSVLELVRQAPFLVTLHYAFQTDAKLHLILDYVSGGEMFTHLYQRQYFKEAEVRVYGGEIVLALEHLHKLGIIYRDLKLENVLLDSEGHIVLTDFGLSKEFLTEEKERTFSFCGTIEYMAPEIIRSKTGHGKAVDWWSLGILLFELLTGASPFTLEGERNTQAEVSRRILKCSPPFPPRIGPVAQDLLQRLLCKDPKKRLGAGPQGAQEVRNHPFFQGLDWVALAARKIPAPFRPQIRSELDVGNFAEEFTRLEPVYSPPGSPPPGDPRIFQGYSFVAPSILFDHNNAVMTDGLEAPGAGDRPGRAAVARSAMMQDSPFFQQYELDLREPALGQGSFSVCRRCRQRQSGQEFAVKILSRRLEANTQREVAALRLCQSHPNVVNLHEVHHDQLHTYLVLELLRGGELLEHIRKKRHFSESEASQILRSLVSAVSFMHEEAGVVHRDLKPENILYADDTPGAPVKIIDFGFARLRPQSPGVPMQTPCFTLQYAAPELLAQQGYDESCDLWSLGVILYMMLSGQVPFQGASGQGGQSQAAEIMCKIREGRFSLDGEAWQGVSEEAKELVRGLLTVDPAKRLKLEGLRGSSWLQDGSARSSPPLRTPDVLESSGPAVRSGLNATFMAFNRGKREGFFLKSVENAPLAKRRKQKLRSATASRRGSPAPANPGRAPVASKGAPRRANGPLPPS

As to `CC(C)[C@H](CO)Nc1nc(Nc2cc(N)cc(Cl)c2)c2ncn(C(C)C)c2n1`, the residual activity in experiment [1] came to 100%; in experiment [2] it was 90%; in [3], 118%; in experiment [4], 76%; in [5], 51%; in experiment [6], 40%. In addition, the residual activity stood at 12% in experiment [7]; 82% in [8]; 47% in [9]; 60% in experiment [10]; 78% in [11]; 26% in experiment [12]. In addition, the residual activity was 22% in experiment [13]; 2% in experiment [14]; 74% in experiment [15]; 13% in experiment [16]; 94% in experiment [17]; 75% in [18].

For the molecule `CC(C)(C)n1nc(Cc2cccc3ccccc23)c2c(N)ncnc21`, the residual activity came to 99% in experiment [1]; 86% in experiment [2]; 120% in experiment [3]; 93% in [4]; 95% in experiment [19]; 116% in experiment [6]. Also, the residual activity in experiment [7] is 80%; in experiment [8] it was 90%; in experiment [9] it was 58%; in experiment [20], 91%; in experiment [10], 29%; in [12], 32%. Moreover, the residual activity in experiment [15] amounted to 128%; in experiment [16] it was 73%; in [17] it was 113%; in experiment [18] it was 98%.

Turning to `COc1cc2nccc(Oc3ccc(NC(=S)NC(=O)c4ccccc4C)cc3)c2cc1OC`, the residual activity turned out to be 84% in experiment [1]; 67% in experiment [2]; 137% in [3]; 102% in experiment [4]; 87% in experiment [19]; 93% in [5]. For the same molecule, the residual activity was 81% in [8]; 86% in experiment [9]; 97% in [20]; 77% in [10]; 65% in experiment [11]; 68% in experiment [12]. Also, the residual activity turned out to be 14% in experiment [13]; 4% in experiment [14]; 28% in experiment [15]; 4% in [16]; 91% in experiment [17]; 93% in [18].

As for `COc1ccc2c(c1)c(C1=C(c3c[nH]c4ccccc34)C(=O)NC1=O)cn2CCCN(C)C`, the residual activity in experiment [1] is 80%; in [2], 41%; in experiment [3], 37%; in experiment [4] it was 4%; in [19], 39%; in experiment [5] it was 5%. In addition, the residual activity is 52% in [7]; 64% in [8]; 25% in experiment [9]; 21% in [11]; 5% in experiment [12]; 81% in [13]. Further, the residual activity in experiment [14] amounted to 10%; in experiment [15], 111%; in [17], 105%; in experiment [18], 82%.

Consider `O=c1cc(N2CCNCC2)oc2c(-c3ccccc3)cccc12`, for which the residual activity worked out at 93% in experiment [1]; 76% in [2]; 94% in experiment [4]; 93% in experiment [19]; 103% in [5]; 103% in [6]. For the same molecule, the residual activity in experiment [7] was 89%; in experiment [8] it was 98%; in experiment [9] it was 99%; in [20], 95%; in [10], 104%; in [11], 59%. Further, the residual activity in experiment [12] was found to be 55%; in experiment [14], 87%.

Regarding `NC(=O)c1ccc(-c2nc(-c3ccc4c(c3)OCCO4)c(-c3ccccn3)[nH]2)cc1`, the residual activity in experiment [1] is 95%; in experiment [2], 92%; in experiment [3], 120%; in [4] it was 124%; in experiment [8], 90%; in experiment [9] it was 118%. Moreover, the residual activity was 91% in experiment [11] and 82% in experiment [12].

Turning to `O=S(=O)(NCCNC/C=C/c1ccc(Br)cc1)c1cccc2cnccc12`, the residual activity in experiment [2] was 66%; in [3], 19%; in experiment [4], 3%; in experiment [19], 9%; in experiment [5], 2%; in [11], 78%. For the same molecule, the residual activity is 52% in experiment [12] and 25% in [14].

As usually defined, the residual activity is the signal under treatment as a percentage of the control signal.
